Test results from PubChem BioAssay (NCATS).
Records with an inconclusive call do not appear. A number with no mark means an inactive call. The source made the active and inactive calls. Calls come from the whole dose curve; as a rule, active = well fitted cell-killing curve with a large enough effect; inconclusive = small, poorly fitted or top-dose-only effect; inactive = no such curve, though single readings can be large or run the other way.

test: Quantitative High-Throughput drug screen in 47 multiple myeloma cell lines against the NCATS MIPE library collection: JIM3_ECACC cell viability assay (AID 1918963; note: nearly all actives have a fitted effect of over 35% in size;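 for viability, percent of control: 100% = DMSO-only wells and 0% = media-only wells without cells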); details: JIM3 myeloma viability, CellTiter-Glo ATP, 48 h; series mostly up to 45.8 µM; viability, percent of control: at the top concentration
Method in brief: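 Primary qHTS used for cherry-picking: cells at 500/well, library compounds for 48 h (37C, 5% CO2), luminescent ATP assay.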
Potency is the fitted concentration of half-maximal effect.

**Q.** Which Potency does the source give for `COC(=O)Nc1nc2ccc(C(=O)c3ccccc3)cc2[nH]1` here?
**A.** 2.96 µM (active)

**Q.** For `COc1cc2c(Nc3ccc(Br)cc3F)ncnc2cc1OCC1CCN(C)CC1`, which “viability, percent of control” value is on record?
**A.** 77%

**Q.** For `CC(C(=O)O)c1ccc2c(c1)CC(=O)c1ccccc1S2` (stereo unspecified), which “viability, percent of control” value is on record?
**A.** 98.1%

**Q.** With `CCN(CC)CCn1c(=O)c(Cc2ccc(OC)cc2)nc2ccccc21` as the molecule, how does the “viability, percent of control” value read?
**A.** 105%

**Q.** For `CCOC(=O)c1ccc(C#Cc2ccc3c(c2)C(C)(C)CCS3)nc1`, which Potency is on record?
**A.** 18.7 µM (active)

**Q.** With `CNC1CCCN(c2c(F)cc3c(=O)c(C(=O)O)cn(C4CC4)c3c2OC)C1` (stereo unspecified) as the molecule, how does the “viability, percent of control” value read?
**A.** 114%

**Q.** Which Potency does the source give for `NC(N)=NC(N)=NCCc1ccccc1` here?
**A.** 4.69 µM (active)

**Q.** For `CN1CCCC(n2nc(Cc3ccc(Cl)cc3)c3ccccc3c2=O)CC1` (stereo unspecified), which Potency is on record?
**A.** 14.8 µM (active)

**Q.** For `Cc1nnc(NS(=O)(=O)c2ccc(N)cc2)s1`, which “viability, percent of control” value is on record?
**A.** 132%

**Q.** Which “viability, percent of control” value does the source give for `CNS(=O)(=O)Cc1ccc2[nH]cc(CCN(C)C)c2c1` here?
**A.** 99.5%

**Q.** Which “viability, percent of control” value does the source give for `NC(=O)c1cccnc1` here?
**A.** 108%

**Q.** For `CNS(=O)(=O)CCc1ccc2[nH]cc(C3CCN(C)CC3)c2c1`, which Potency is on record?
**A.** 2.35 µM (active)

**Q.** For `Cc1cccc(N(C)C(=S)Oc2ccc3ccccc3c2)c1`, which “viability, percent of control” value is on record?
**A.** 92%

**Q.** Which “viability, percent of control” value does the source give for `N[C@@H](Cc1ccc(O)c(O)c1)C(=O)O` here?
**A.** 127%

**Q.** For `CS(=O)(=O)c1ccc([C@@H](O)[C@@H](CO)NC(=O)C(Cl)Cl)cc1`, which Potency is on record?
**A.** 9.35 µM (active)

**Q.** With `CNC(=O)c1cc(Oc2ccc(NC(=O)Nc3ccc(Cl)c(C(F)(F)F)c3)cc2)ccn1` as the molecule, how does the Potency read?
**A.** 10.5 µM (active)

**Q.** Which “viability, percent of control” value does the source give for `Nc1ccc(S(=O)(=O)Nc2ccccn2)cc1` here?
**A.** 106%

**Q.** For `CC(C)(C#N)c1cc(Cn2cncn2)cc(C(C)(C)C#N)c1`, which “viability, percent of control” value is on record?
**A.** 89.8%

**Q.** With `NS(=O)(=O)c1cc2c(cc1Cl)NC(C(Cl)Cl)NS2(=O)=O` (stereo unspecified) as the molecule, how does the “viability, percent of control” value read?
**A.** 102%

**Q.** With `CCCOc1ccc(C(=O)OCCN(CC)CC)cc1N` as the molecule, how does the “viability, percent of control” value read?
**A.** 103%

**Q.** With `CC[C@H](NC(C)C)[C@H](O)c1ccc(O)c2[nH]c(=O)ccc12` as the molecule, how does the “viability, percent of control” value read?
**A.** 119%

**Q.** With `CN1CCN(c2c(F)cc3c(=O)c(C(=O)O)cn4c3c2OCN4C)CC1` as the molecule, how does the “viability, percent of control” value read?
**A.** 129%

**Q.** With `Cc1ncc([N+](=O)[O-])n1CCO` as the molecule, how does the “viability, percent of control” value read?
**A.** 120%

**Q.** With `NC(=O)c1cccc(N)c1` as the molecule, how does the “viability, percent of control” value read?
**A.** 91.2%

**Q.** For `CC(C)C1CCC(C(=O)N[C@H](Cc2ccccc2)C(=O)O)CC1` (stereo partly specified), which “viability, percent of control” value is on record?
**A.** 90.3%

**Q.** With `COc1cc(NS(=O)(=O)c2ccc(N)cc2)nc(OC)n1` as the molecule, how does the “viability, percent of control” value read?
**A.** 121%

**Q.** With `CCCCCCNC(=O)n1cc(F)c(=O)[nH]c1=O` as the molecule, how does the Potency read?
**A.** 16.6 µM (active)

**Q.** Which “viability, percent of control” value does the source give for `Cc1nnc(C(=O)NC(C)(C)c2nc(C(=O)NCc3ccc(F)cc3)c(O)c(=O)n2C)o1` here?
**A.** 124%

**Q.** Which “viability, percent of control” value does the source give for `Cc1noc(NS(=O)(=O)c2ccc(N)cc2)c1C` here?
**A.** 106%

**Q.** For `CC(=O)CC(c1ccccc1)c1c(O)c2ccccc2oc1=O` (stereo unspecified), which “viability, percent of control” value is on record?
**A.** 123%

**Q.** With `O=c1oc2c(O)c(O)cc3c(=O)oc4c(O)c(O)cc1c4c23` as the molecule, how does the “viability, percent of control” value read?
**A.** 123%

**Q.** With `COc1cccc(N(C)C(=S)Oc2ccc3c(c2)CCCC3)n1` as the molecule, how does the “viability, percent of control” value read?
**A.** 102%

**Q.** Which “viability, percent of control” value does the source give for `OC(Cn1cncn1)(Cn1cncn1)c1ccc(F)cc1F` here?
**A.** 110%

**Q.** For `COc1ccc(-c2ccc3cc(C(=O)O)ccc3c2)cc1C12CC3CC(CC(C3)C1)C2`, which “viability, percent of control” value is on record?
**A.** 119%

**Q.** With `NC(=O)N1c2ccccc2CC(=O)c2ccccc21` as the molecule, how does the “viability, percent of control” value read?
**A.** 110%

**Q.** Which “viability, percent of control” value does the source give for `C[C@]12C=CC(=O)C=C1CC[C@@H]1[C@@H]2C(=O)C[C@@]2(C)[C@H]1CC[C@]2(O)C(=O)CO` here?
**A.** 125% [at 23.2 µM]
